NIH3T3 tox – Cytotoxic Profiling in NIH 3T3 Cell Line of Diverse Libraries Using Quantitative High-Throughput Screening; NIH 3T3 viability, CellTiter-Glo ATP luminescence, 48-72 h; 94,000 tested, 4.3% active; Potency, µM (highest dose often 96.7 µM), for inactives: at the top dose activity change, negative = cytotoxicity, usual class: inhibitors; note: nearly all actives have a fitted effect of over 55% in size
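Viability of NIH 3T3 cells after 48 or 72 hr compound treatment at 37 °C was assessed by CellTiter-Glo, with luminescence imaged following a 10 min room-temperature step.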
HEK cytotox – Cytotoxic Profiling in HEK 293 Cell Line of Diverse Libraries Using Quantitative High-Throughput Screening; HEK 293 viability, ATP luminescence (CellTiter-Glo), 48-72 h; Potency, µM (doses to about 115 µM), for inactives: at the top dose activity change, negative = cytotoxicity, actives largely listed as inhibitors; 94,000 tested, 6.6% active; note: nearly all actives have a fitted effect of over 60% in size
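HEK 293 seeded at 250 cells/well receive compound via pintool. After 48 or 72 hr at 37 degree Celsius, 5% CO2 and 95% humidity, CellTiter-Glo is dispensed and luminescence read following 10 min at room temperature.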
hNpr1 antagonist – Natriuretic polypeptide receptor (hNpr1) antagonism - Primary qHTS; Atrial natriuretic peptide receptor 1 (Homo sapiens), P16066; HEK293 hNpr1 GloSensor cGMP, ANP-stimulated luminescence; Potency, µM (doses to about 46.3 µM), for the others: at the highest dose activity change, negative = inhibition, most hits filed as inhibitors; 76,000 tested, 1.6% active; AID 1347048, 2019; calls by dose curve; note: nearly all actives have a fitted effect of over 60% in size
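HEK293 cells stably expressing human Npr1 and cGMP GloSensor pGS-40F, loaded 2 h with 2% GloSensor reagent, given compound 30 min at room temperature. Luminescence read before and 20 min after 0.1 nM hNppA.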
Luciferase inh – Firefly luciferase inhibition profiling of diverse chemical library using quantitative high-throughput screening; AID 1347043, 2019; Potency, µM (series often up to 115 µM), hits mostly inhibitors; 76,000 tested, 2.5% active; purified P. pyralis luciferase, luminescence, biochemical; note: nearly all actives have a fitted effect of over 65% in size
Target sequence (P08659 whole entry, looked up): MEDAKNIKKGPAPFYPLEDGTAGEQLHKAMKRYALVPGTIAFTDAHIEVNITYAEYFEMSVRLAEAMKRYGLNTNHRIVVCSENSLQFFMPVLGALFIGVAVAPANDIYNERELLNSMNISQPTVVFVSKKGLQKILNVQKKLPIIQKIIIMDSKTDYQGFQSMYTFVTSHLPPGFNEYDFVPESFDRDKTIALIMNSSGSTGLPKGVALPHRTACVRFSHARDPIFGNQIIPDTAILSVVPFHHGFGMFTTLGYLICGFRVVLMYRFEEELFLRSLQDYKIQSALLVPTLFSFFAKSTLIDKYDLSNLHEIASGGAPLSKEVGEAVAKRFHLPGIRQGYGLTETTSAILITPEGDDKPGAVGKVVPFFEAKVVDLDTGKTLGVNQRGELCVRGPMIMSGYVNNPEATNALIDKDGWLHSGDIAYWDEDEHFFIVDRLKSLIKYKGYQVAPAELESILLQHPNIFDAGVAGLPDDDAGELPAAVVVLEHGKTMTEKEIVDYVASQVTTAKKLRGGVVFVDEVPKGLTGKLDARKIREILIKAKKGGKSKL
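Inhibitors were tested against purified firefly luciferase in a biochemical, low-substrate format (both substrates at 10uM) and luminescence measured with a CCD imager.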
The depositor's hits bear a star; i = inactive; ? = inconclusive; . = not tested or not shown; [ ] = another dose, or the depositor's remark. Rows were chosen to be rich in hits. Some 11% of all compounds tested hit in one or more screens of this group. Unless noted, calls come from the whole dose curve; as a rule, active = well fitted curve in the direction sought with a large enough effect; inconclusive = small, poorly fitted or top-dose-only effect, or another doubt; inactive = no such curve, though single readings can be large; an effect the other way counts as inactive or inconclusive. % is set by controls: 0 for no effect and ±100 for the full control effect; potency is the fitted concentration of half-maximal effect.

SMILES	NIH3T3 tox	HEK cytotox	hNpr1 antagonist	Luciferase inh
O=C(c1ccc(Cl)nc1)N1CCCC(C(=O)N2CCC(N3CCCC3=O)CC2)C1 (stereo not drawn)	-6%	1%	.	.
Cc1ccc(CN2CCc3nc(C(=O)Nc4nc(C)cs4)oc3CC2)cc1	?	71µM*	-21%[70.6 µM]	i
CN1CCCC1COc1ccc2c(n1)CN(Cc1ccc(F)cc1)C(=O)CO2 (stereo not drawn)	?	-16%[172 µM]	1%[70.6 µM]	i
CNC(=O)c1cc2cc(-c3c(C)noc3C)nc(-c3cccc(CO)c3)c2o1	?	?	0%[70.6 µM]	i
O=C(O)C1CCc2nnc(C3CCCN(S(=O)(=O)c4cccs4)C3)n21 (stereo not drawn)	i	i	.	.
CCc1cn[nH]c1C1CCCN(C(=O)c2oc3cc(C)ccc3c2C)C1 (stereo not drawn)	45µM*	?	-3%	i
Cn1ncc2c(C(=O)NCc3ccc(F)cc3F)cc(-c3cccc(C(F)(F)F)c3)nc21	-27%	?	.	.
Clc1ccc(CNC[C@H]2Cn3c(-c4cccc(Cl)c4)cnc3CO2)cc1	45µM*	63µM*	?	i
Cc1cccc(C(=O)N2CCc3[nH]nc(C(=O)N(C)C)c3C2)c1	1%	-1%	-2%	i
O=C(O)CCn1ncc2cc(OCC3CCN(C(=O)COc4ccccc4)CC3)ccc21	28µM*	4%[172 µM]	1%[70.6 µM]	i
O=C1NC(=NC2CCCCC2)C2(CCCN(Cc3ccsc3)C2)N1c1cccnc1 (stereo not drawn)	?	-20%	.	.
COc1cc(CNC(=O)[C@@H]2C[C@@H](c3ccc(F)cc3)N(Cc3ccccc3)C2)cc(OC)c1	-26%	?	-5%	i
O=C(Nc1ccc(Cl)cc1)c1cc(-c2ccc[nH]2)n[nH]1	-25%	?	1%	?
Cc1nc(CN2Cc3nc(Nc4ccccc4)ccc3OCC2=O)cs1	?	?	-18%[70.6 µM]	i
Cc1nn(-c2ccccc2)c2c1C(C)N(C1CCCN(C(=O)c3ccncc3)C1)C2=O (stereo not drawn)	?	-26%	.	.
NCc1ccc(-c2ccc(OC(F)(F)F)cc2)cc1	25µM*	25µM*	.	.
COc1cccc(NC(=O)[C@@H]2C[C@@H](c3ccc(F)cc3)N(Cc3ccccc3)C2)c1	32µM*	?	?	i
Cc1cc2c(-c3cccc(OC(C)C)c3)nc(-c3c(C)noc3C)cc2[nH]1	50µM*	28µM*	-1%[70.6 µM]	i
O=C(NCc1cccc(C(F)(F)F)c1)C1CCCN(Cc2cccc(-c3ccc(F)cc3F)c2)C1 (stereo not drawn)	?	35µM*	.	.
O=C(Cc1c[nH]c2ncc(-c3cn[nH]c3)cc12)NCc1cccnc1	?	-13%[172 µM]	-4%[70.6 µM]	i
Cc1noc(C)c1-c1cc2cc(C(C)C)oc2c(-c2cccc(CO)c2)n1	?	71µM*	-13%[70.6 µM]	i
CN(Cc1cccc(CCN)c1)Cc1cnn(-c2ccc(F)cc2)c1	45µM*	?	1%	i
CC(C)COc1cc(=O)n2c(c1C(=O)NCC1CCCCC1)CCCCC2	?	-4%	-3%	i
COc1cc(-c2onc(C)c2C(=O)NCCC(c2ccccc2)c2ccccc2)cc(OC)c1OC	?	35µM*	-21%	i
CN(C)c1ccc(C(=O)NC2CCCN(c3cc(-c4ccc(F)cc4)[nH]n3)C2)cc1 (stereo not drawn)	?	35µM*	-10%	?
SMILES	NIH3T3 tox	HEK cytotox	hNpr1 antagonist	Luciferase inh
COc1cccc(OCc2nc3c(n2Cc2ccccc2)C(=O)N(C)CCN3)c1	-25%[138 µM]	?	-11%[70.6 µM]	i
O=C(C1CC1)N1CCC2(CC1)Cc1ccccc1NC2=O	-4%[138 µM]	-3%[172 µM]	-3%[70.6 µM]	i
Cc1nnc2ccc(N3CCCC(NC(=O)c4cccc(Cl)c4)C3)nn12 (stereo not drawn)	?	79µM*	.	.
COc1ccccc1-c1cccc(CN2CCC(NC(=O)Nc3ccc(C)c(F)c3)CC2)c1	20µM*	10µM*	.	.
COc1ccc(C(=O)N2CCCC(N3C(=O)c4c(c(C)nn4-c4ccccc4)C3C)C2)cc1 (stereo not drawn)	14µM*	?	.	.
Cc1ccc(C2Cn3cnc(C(=O)N4CCC(C(=O)NCc5ccccc5Cl)CC4)c3CO2)cc1 (stereo not drawn)	-34%	?	-6%	35µM*
O=c1ncn(Cc2ccccc2)c2ccc(-c3ccc(F)cc3)nc12	?	-33%[172 µM]	-7%[70.6 µM]	i
CS(=O)(=O)N1CCc2ccc(C(=O)Nc3ccc(F)cc3)cc21	-21%	?	?	8.9µM*
CCC1Oc2ccc(NS(=O)(=O)c3ccccc3)cc2CN(Cc2ccc(F)cc2)C1=O (stereo not drawn)	?	35µM*	-5%	i
COc1ccc(-c2cnc3n[nH]c(-c4ccccc4)c3n2)cc1	79µM*	89µM*	-1%[70.6 µM]	i
CN(C)c1cccc(-c2cnc(Nc3ccncc3)c3c2CCO3)c1	50µM*	56µM*	-13%[70.6 µM]	i
CN1CCN(CCCNc2nccc(-c3ccccn3)n2)CC1	-2%	i	8%	i
N#Cc1ccc(NC2CC(c3cc(N4CCC(O)C4)ncn3)C2)nc1 (stereo not drawn)	16µM*	-9%	1%	i
COc1ccc(NC(=O)c2nnn3c2COC(c2ccc(F)cc2)C3)cc1Cl (stereo not drawn)	-20%	?	0%	i
COc1ccc(C(=O)N2C(C(=O)NCc3ccccc3)COC23CCN(C(=O)C(C)(C)C)CC3)cc1 (stereo not drawn)	-18%	-9%	1%	i
N#CC1CCN(C(=O)c2nc(-c3cc(Cl)cc(Cl)c3)c3ccccn23)CC1	?	25µM*	-4%	i
CC(=O)Nc1cccc(-c2nc(-c3nnn4c3COC(c3ccc(C)cc3)C4)no2)c1 (stereo not drawn)	i	8%	0%	i
O=C(NC1CCCN(c2cc(-c3ccccc3)[nH]n2)C1)c1cccc(F)c1 (stereo not drawn)	?	25µM*	0%	?
Cc1nc(CN2Cc3nc(OCc4ccc(F)cc4)ccc3OCC2=O)cs1	?	71µM*	?	i
COCC(=O)N[C@H]1C[C@@H](Cc2cc(-c3ccc(F)cc3)on2)C1(C)C	?	?	?	i
Cc1ccc(-c2cn3c(n2)CO[C@@H](CNC(=O)NCc2ccccc2)C3)cc1	-17%[138 µM]	?	0%[70.6 µM]	71µM*
CCc1nc2c(c(-c3ccc(O)cc3)n1)CCN(C(=O)Nc1ccccc1)CC2	0%	i	0%	i

High-throughput results: PubChem BioAssay, National Center for Advancing Translational Sciences (NCATS)
